The campaign covered roughly 5,500 compounds. About 2,000 (36%) were called active. Not shown: some 18% with an inconclusive outcome. Cut-off read from the data, not from the text of the source: active = normalized growth mostly below about 0.91 (no sharp cut-off); inconclusive = no clear call, values can overlap the other calls; inactive = mostly above about 0.92. Some of the results follow.
Assay: chemical genetic growth profiling, strain panel (AID 1159580);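 note: tested at 20 µM; growth read once vehicle control cultures reached saturation at 30 °C; 1 = growth at the plate median or of vehicle wells; lower values mean less growth of the strain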
Conditions: growth OD
[1] = S. cerevisiae deletion strains, locus YAL013W, strain DEP1, active compounds read low
[2] = S. cerevisiae deletion strains, locus YBR229C, strain ROT2, active compounds read low
[3] = S. cerevisiae deletion strains, locus YDL101C, strain DUN1, active compounds read low
[4] = S. cerevisiae deletion strains, locus YDR150W, strain NUM1, active compounds read low
[5] = S. cerevisiae deletion strains, locus YHR030C, strain SLT2, active compounds read low
[6] = S. cerevisiae deletion strains, locus YJR043C, strain POL32, active compounds read low
[7] = S. cerevisiae deletion strains, locus YLR039C, strain RIC1, active compounds read low
[8] = S. cerevisiae deletion strains, locus YLR262C, strain YPT6, active compounds read low
[9] = S. cerevisiae deletion strains, locus YNL128W, strain TEP1, active compounds read low
[10] = S. cerevisiae deletion strains, locus YNL322C, strain KRE1, active compounds read low
[11] = S. cerevisiae deletion strains, locus YPL055C, strain LGE1, active compounds read low
[12] = S. cerevisiae deletion strains, locus YPL241C, strain CIN2, active compounds read low

Measured: normalized growth

Cc1cc(S(=O)(=O)NC(Cc2ccc([N+](=O)[O-])cc2)C(=O)O)c(Cl)cc1Cl (stereo not drawn)
inactive: [1] 1.01 | [2] 0.996 | S. cerevisiae deletion strains, locus YCL061C, strain MRC1, active compounds read low 1 | [3] 0.997 | [4] 0.927 | S. cerevisiae deletion strains, locus YEL061C, strain CIN8, active compounds read low 1.01 | S. cerevisiae deletion strains, locus YGR078C, strain PAC10, active compounds read low 1 | S. cerevisiae deletion strains, locus YGR229C, strain SMI1, active compounds read low 1.01 | [5] 1.07 | S. cerevisiae deletion strains, locus YHR087W, strain rtc3, active compounds read low 1 | [6] 0.998 | S. cerevisiae deletion strains, locus YJR075W, strain HOC1, active compounds read low 1 | [7] 1.01 | S. cerevisiae deletion strains, locus YLR058C, strain SHM2 (second series), active compounds read low 1 | S. cerevisiae deletion strains, locus YLR085C, strain ARP6, active compounds read low 1.02 | [8] 1 | S. cerevisiae deletion strains, locus YML094W, strain GIM5, active compounds read low 1.02 | S. cerevisiae deletion strains, locus YMR219W, strain ESC1, active compounds read low 0.995 | S. cerevisiae deletion strains, locus YMR263W, strain SAP30, active compounds read low 1 | [9] 1 | S. cerevisiae deletion strains, locus YNL153C, strain GIM3, active compounds read low 0.995 | S. cerevisiae deletion strains, locus YNL298W, strain CLA4 (second series), active compounds read low 1.01 | [10] 1 | S. cerevisiae deletion strains, locus YNR030W, strain Alg12, active compounds read low 1.01 | [11] 1.04 | [12] 1.02 | S. cerevisiae deletion strains, locus YPR135W, strain CTF4, active compounds read low 0.988 | S. cerevisiae strains, strain wild type, active compounds read low 1.01

CC(C)NC(C)Cc1ccc(I)cc1 (stereo not drawn)
inactive: [1] 0.999 | S. cerevisiae deletion strains, locus YAL040C, strain CLN3, active compounds read low 1.01 | S. cerevisiae deletion strains, locus YCL061C, strain MRC1 (second series), active compounds read low 1.01 | [4] 1.01 | S. cerevisiae deletion strains, locus YDR363W, strain ESC2, active compounds read low 0.995 | S. cerevisiae deletion strains, locus YER002W, strain NOP16, active compounds read low 1 | S. cerevisiae deletion strains, locus YNL175C, strain NOP13, active compounds read low 1.01 | S. cerevisiae deletion strains, locus YNL197C, strain WHI3, active compounds read low 1.01 | S. cerevisiae deletion strains, locus YNL224C, strain SQS1, active compounds read low 1 | [10] 1 | S. cerevisiae deletion strains, locus YOR083W, strain WHI5 (second series), active compounds read low 0.998 | [11] 0.991 | [12] 1.02

COC(=O)CC1C(C)(C)C(=O)C2CC3(O)C4=CC(=O)OC(c5ccoc5)C4(C)CCC3C1(C)C2=O (stereo not drawn)
inactive: S. cerevisiae deletion strains, locus YBR021W, strain FUR4, active compounds read low 1 | [2] 1 | S. cerevisiae deletion strains, locus YCL029C, strain bik1, active compounds read low 0.983 | S. cerevisiae deletion strains, locus YDL035C, strain GPR1, active compounds read low 1.01 | S. cerevisiae deletion strains, locus YDL074C, strain BRE1, active compounds read low 1 | [3] 1 | S. cerevisiae deletion strains, locus YDL185W, strain tfp1, active compounds read low 0.981 | S. cerevisiae deletion strains, locus YDL192W, strain arf1, active compounds read low 0.99 | S. cerevisiae deletion strains, locus YDR101C, strain arx1, active compounds read low 0.997 | S. cerevisiae deletion strains, locus YDR162C, strain NBP2, active compounds read low 1.02 | S. cerevisiae deletion strains, locus YDR318W, strain mcm21, active compounds read low 0.977 | S. cerevisiae deletion strains, locus YDR388W, active compounds read low 0.982 | S. cerevisiae deletion strains, locus YDR502C, strain sam2, active compounds read low 0.992 | S. cerevisiae deletion strains, locus YER110C, active compounds read low 0.983 | S. cerevisiae deletion strains, locus YER155C, strain BEM2, active compounds read low 1 | S. cerevisiae deletion strains, locus YER167W, strain BCK2, active compounds read low 1.01 | S. cerevisiae deletion strains, locus YGL078C, strain dbp3, active compounds read low 0.982 | S. cerevisiae deletion strains, locus YGL086W, strain mad1, active compounds read low 0.993 | S. cerevisiae deletion strains, locus YGL248W, strain PDE1, active compounds read low 1 | S. cerevisiae deletion strains, locus YGR135W, strain pre9, active compounds read low 0.985 | S. cerevisiae deletion strains, locus YGR252W, strain gcn5, active compounds read low 0.906 | [5] 1.01 | S. cerevisiae deletion strains, locus YHR079C, strain IRE1 (second series), active compounds read low 0.977 | S. cerevisiae deletion strains, locus YHR094C, strain hxt1, active compounds read low 0.985 | S. cerevisiae deletion strains, locus YHR129C, strain ARP1, active compounds read low 1 | S. cerevisiae deletion strains, locus YHR200W, strain rpn10, active compounds read low 0.986 | S. cerevisiae deletion strains, locus YIL066C, strain RNR3, active compounds read low 1.01 | S. cerevisiae deletion strains, locus YIL073C, strain SPO22, active compounds read low 1.03 | S. cerevisiae deletion strains, locus YIL125W, strain kgd1, active compounds read low 0.984 | S. cerevisiae deletion strains, locus YIR030C, strain dcg1, active compounds read low 0.989 | S. cerevisiae deletion strains, locus YJL095W, strain BCK1, active compounds read low 1.02 | S. cerevisiae deletion strains, locus YJL134W, strain LCB3, active compounds read low 1 | S. cerevisiae deletion strains, locus YJL168C, strain set2, active compounds read low 0.982 | S. cerevisiae deletion strains, locus YJL187C, strain SWE1 (second series), active compounds read low 1 | [6] 0.997 | S. cerevisiae deletion strains, locus YKL009W, strain mrt4, active compounds read low 0.989 | S. cerevisiae deletion strains, locus YKL068W, active compounds read low 0.993 | S. cerevisiae deletion strains, locus YKL085W, strain MDH1 (second series), active compounds read low 0.991 | S. cerevisiae deletion strains, locus YKL085W, strain MDH1, active compounds read low 0.991 | S. cerevisiae deletion strains, locus YKR001C, strain vps1, active compounds read low 0.97 | [7] 1.05 | S. cerevisiae deletion strains, locus YLR058C, strain SHM2, active compounds read low 1 | S. cerevisiae deletion strains, locus YLR102C, strain apc9, active compounds read low 0.988 | [8] 1.13 | S. cerevisiae deletion strains, locus YLR268W, strain sec22, active compounds read low 0.977 | S. cerevisiae deletion strains, locus YLR342W, strain FKS1 (second series), active compounds read low 0.992 | S. cerevisiae deletion strains, locus YLR371W, strain rom2, active compounds read low 0.986 | S. cerevisiae deletion strains, locus YLR418C, strain cdc73, active compounds read low 0.966 | S. cerevisiae deletion strains, locus YML016C, strain PPZ1, active compounds read low 1 | S. cerevisiae deletion strains, locus YML032C, strain rad52, active compounds read low 0.982 | S. cerevisiae deletion strains, locus YML124C, strain tub3, active compounds read low 0.988 | S. cerevisiae deletion strains, locus YMR078C, strain ctf18, active compounds read low 0.991 | S. cerevisiae deletion strains, locus YMR223W, strain ubp8, active compounds read low 0.992 | S. cerevisiae deletion strains, locus YMR307W, strain GAS1, active compounds read low 0.985 | S. cerevisiae deletion strains, locus YNL067W, strain RPL9B, active compounds read low 1.01 | [9] 1.01 | S. cerevisiae deletion strains, locus YNL233W, strain BNI4, active compounds read low 1.01 | S. cerevisiae deletion strains, locus YNL250W, strain rad50, active compounds read low 0.986 | S. cerevisiae deletion strains, locus YNL271C, strain bni1, active compounds read low 0.979 | S. cerevisiae deletion strains, locus YNL298W, strain CLA4, active compounds read low 0.982 | S. cerevisiae deletion strains, locus YNL307C, strain MCK1, active compounds read low 0.986 | S. cerevisiae deletion strains, locus YNR052C, strain pop2, active compounds read low 0.978 | S. cerevisiae deletion strains, locus YOL012C, strain htz1 1.11 | S. cerevisiae deletion strains, locus YOL147C, strain pex11, active compounds read low 0.983 | S. cerevisiae deletion strains, locus YOR061W, strain CKA2, active compounds read low 1.01 | S. cerevisiae deletion strains, locus YOR069W, strain VPS5, active compounds read low 1 | S. cerevisiae deletion strains, locus YOR136W, strain idh2, active compounds read low 0.978 | S. cerevisiae deletion strains, locus YOR144C, strain elg1, active compounds read low 0.985 | S. cerevisiae deletion strains, locus YOR184W, strain ser1, active compounds read low 0.992 | S. cerevisiae deletion strains, locus YOR316C, strain cot1, active compounds read low 0.991 | [11] 0.994 | [12] 1 | S. cerevisiae deletion strains, locus YPR119W, strain clb2, active compounds read low 0.999 | S. cerevisiae deletion strains, locus YPR141C, strain kar3, active compounds read low 0.99 | S. cerevisiae deletion strains, locus YPR163C, strain tif3, active compounds read low 0.982 | S. cerevisiae deletion strains, locus YPR167C, strain met16, active compounds read low 0.985 | S. cerevisiae deletion strains, strain wtn01, active compounds read low 0.99

Reference: PubChem BioAssay AID1159580 (chemical genetic matrix, 2015)
